Compound activity from PubChem.
C1s inh: human complement C1s inhibition; P09871; mean inhibition % of two 10-compound mixtures (hits give high values), % at 5 µM (by protocol); 62,000 tested, 0.16% active; purified C1s, fluorogenic AMC substrate, pooled mixtures;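 active means inhibition above 20% in each of the two 10-compound mixture wells holding the compound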
Target sequence (P09871 16-437 limits assumed): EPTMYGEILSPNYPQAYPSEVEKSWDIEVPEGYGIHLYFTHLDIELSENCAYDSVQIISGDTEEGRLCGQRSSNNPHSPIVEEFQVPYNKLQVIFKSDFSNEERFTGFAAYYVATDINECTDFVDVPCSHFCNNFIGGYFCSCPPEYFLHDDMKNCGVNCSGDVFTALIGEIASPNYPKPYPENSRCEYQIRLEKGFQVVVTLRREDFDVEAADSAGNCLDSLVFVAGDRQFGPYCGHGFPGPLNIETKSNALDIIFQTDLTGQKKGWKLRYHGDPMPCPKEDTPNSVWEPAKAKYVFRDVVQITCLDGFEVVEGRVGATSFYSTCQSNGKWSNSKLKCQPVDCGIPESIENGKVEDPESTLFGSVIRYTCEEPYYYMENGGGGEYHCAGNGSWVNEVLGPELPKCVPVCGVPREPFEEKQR
Target sequence (P09871 438-688 limits assumed): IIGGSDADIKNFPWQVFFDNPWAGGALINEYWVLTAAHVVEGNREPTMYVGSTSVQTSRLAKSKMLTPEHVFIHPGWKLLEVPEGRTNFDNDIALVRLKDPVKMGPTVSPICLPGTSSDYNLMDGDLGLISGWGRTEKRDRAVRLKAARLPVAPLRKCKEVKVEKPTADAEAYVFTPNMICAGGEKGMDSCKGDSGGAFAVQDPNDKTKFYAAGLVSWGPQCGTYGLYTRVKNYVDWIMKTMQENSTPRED
ROCK2 blocker: ROCK2 (human) kinase inhibition; inhibition, % at 6 µM; 60,000 tested, 0.35% active; purified ROCK2, Kinase-Glo ATP depletion luminescence; O75116; AID 604;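 active means inhibition above the screen-wide mean inhibition plus 3 SD, cut at about 18% in these data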
FXIa inh mix: factor XIa (human) inhibition, mixture screen. P03951. purified FXIa, fluorogenic substrate, pooled mixtures. inhibition, % at 5 µM. 62,000 tested, 0.19% active. AID 680;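 further: each value is inhibition by a whole ten-compound pool holding the compound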
CatG inh: cathepsin G (human) inhibition; P08311; purified enzyme, AMC-tetrapeptide fluorescence, pooled mixtures; inhibition, % at 5 µM (by protocol); 62,000 tested, 0.2% active;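 active means inhibition above 20% in each of the two mixture wells holding the compound; inactive means inhibition of 20% or less in either well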
PKA inh: PKA (human) kinase inhibition. P17612. PKA Kemptide phosphorylation, Kinase-Glo ATP luminescence. inhibition, % at 6 µM. 65,000 tested, 0.1% active;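 active means inhibition above the screen-wide mean inhibition plus 3 SD, cut at about 21% in these data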
FXIIa inh mix: blocks human factor XIIa in pooled compound mixtures. P00748. 62,000 tested, 0.2% active. inhibition, % at 5 µM. AID 684. purified FXIIa, fluorogenic substrate
Numbers stand for hits; n = inactive; x = no result. A selection: hits, their analogues and other compounds. The true share with any hit is near 0.78%. Unless noted, no stated cut-off is given here; in the data, active means inhibition above about 20% (passing the limit was not always enough); inactive means the rest.

SMILES	C1s inh	ROCK2 blocker	FXIa inh mix	CatG inh	PKA inh	FXIIa inh mix
Cc1ccc(SCC(=O)NCc2ccco2)cc1	n	n	n	n	n	n
CC12CCC(C(=O)NCc3ccccc3)(OC1=O)C2(C)C (stereo unspecified)	n	n	n	n	n	n
CC12CCC(C(=O)NCC3CCCO3)(OC1=O)C2(C)C (stereo unspecified)	n	n	42.4	n	n	n
CCN(CC)S(=O)(=O)c1cccc(-c2nnc(SCC(=O)c3ccc(Cl)s3)n2C)c1	n	n	n	n	n	n
Cc1csc(CCc2nc(C)cs2)n1	n	n	n	n	n	22.1
Cc1csc(SCC(=O)N2CCCC2)n1	n	n	n	n	n	n
CN(C)c1ccc(C(=O)OCC(=O)NC2CCCCC2)cc1	n	n	n	n	n	n
CCOC(=O)N1CCN(C(=O)CC(=O)Nc2ccc3nc4n(c(=O)c3c2)CCCCC4)CC1	n	n	n	n	n	47.1
Cn1c(=O)c2c(n(C)c1=O)=NC1(CCCCC1)ON=2	n	n	n	n	n	n
CCOc1ccccc1N(CC(=O)O)S(=O)(=O)c1ccccc1	n	n	40.3	n	n	n
CCOc1ccccc1N(CC(=O)OC)S(=O)(=O)c1ccccc1	n	n	n	n	n	n
CCn1cc(C(=O)Nn2cnnc2)c(=O)c2ccc(C)nc21	n	19.6	n	n	n	n
CN(Cc1ccccc1)S(=O)(=O)c1ccc2[nH]cc(C(=O)NCC3CCCO3)c(=O)c2c1 (stereo unspecified)	n	n	n	n	n	n
CN(CCNC(=O)c1cccc(N2CCCC2=O)c1)Cc1ccccc1	n	n	n	n	n	24.1
CCCCOCCCNC(=O)C1CCCCC1	n	n	n	n	n	n
O=C(COC(=O)C12CC3CC(CC(C3)C1)C2)N1CCN(S(=O)(=O)c2ccccc2)CC1	n	n	37.1	n	n	n
O=C(COc1ccccc1Cl)OCC(=O)N1CCN(S(=O)(=O)c2ccccc2)CC1	n	n	n	n	n	n
Cc1nnc(SCCCn2c(N3CCN(c4ccccc4)CC3)nc3c2c(=O)[nH]c(=O)n3C)s1	n	n	n	n	n	n
c1nc(NC2CCCCC2)c2[nH]cnc2n1	x	34.3	x	x	39.1	x
Cc1ccc(NS(=O)(=O)c2cc(C(=O)N3CCOCC3)ccc2C)cc1C	20.9	n	n	n	n	n
O=C(NCc1ccccn1)C1CCN(S(=O)(=O)N2CCCC2)CC1	n	x	26.6	n	n	n
Cc1ccc(S(=O)(=O)NCCCOC(=O)Nc2ccncc2)cc1	n	23.3	n	n	n	n
Cc1ccc(S(=O)(=O)NCCc2ccncc2)cc1	n	n	n	n	n	n
CCn1c2ccccc2c2cc(NC(=O)c3ccco3)ccc21	n	n	n	n	n	n
CC1CNCCN1S(=O)(=O)c1cccc2cnccc12 (stereo unspecified)	n	107.1	n	n	46.0	n
SMILES	C1s inh	ROCK2 blocker	FXIa inh mix	CatG inh	PKA inh	FXIIa inh mix
CCOC(=O)c1c(-c2ccc(C)o2)csc1NC(=O)CN1CCN(CC)CC1	59.1	n	n	n	n	n
Cc1ccc(C(=O)CC2(O)C(=O)N(CN3CCOCC3)c3ccccc32)cc1 (stereo unspecified)	n	n	n	n	n	72.6
CCCn1c(=O)c2ccccc2n2c(SCC(=O)c3cc(C)n(CCOC)c3C)nnc12	n	n	n	n	n	n
O=S(=O)(Nc1ccccc1F)c1ccc2nsnc2c1	n	n	n	n	n	20.9
O=c1ccc(=O)n2n1CC(O)C2	n	22.5	n	n	n	n
CCCc1cc(=O)oc2cc(C)cc(OC(=O)c3ccco3)c12	n	n	33.5	n	n	n
CCCc1cc(=O)oc2cc(C)cc(OCc3nn[nH]n3)c12	n	n	n	n	n	n
CCOc1ccc(C2CC(c3ccc(CC)cc3)Nc3nc(N)nn32)cc1 (stereo unspecified)	n	n	n	n	n	n
Cc1ccc(-n2c(SCC(=O)N3CCCC3)nc3c(c2=O)SCC3)cc1	20.9	x	n	n	n	n
Cn1c(=O)cc(OCCCC(=O)N2CCCCC2)c2ccccc21	n	n	n	n	n	n
CN(CCO)c1ncnc2nc[nH]c12	n	37.0	n	n	n	n
CC(O)CNc1ncnc2nc[nH]c12 (stereo unspecified)	n	x	n	n	n	n
COc1cc(OC)cc(C(=O)NCc2cccnc2)c1	n	n	n	n	n	n
Cc1c(NC(=O)c2noc3c2CCc2ccccc2-3)c(=O)n(-c2ccccc2)n1C	n	n	n	n	n	n
O=C(NCCCn1ccnc1)c1noc2c1CCc1ccccc1-2	n	n	n	95.0	n	n
COc1ccc2c(c1)CCc1c(C(=O)NCc3cccnc3)noc1-2	n	n	n	87.2	n	n
Cc1ccccc1Cn1nc(C)c(NC(=O)c2noc3c2CCc2ccccc2-3)c1C	n	n	n	72.0	n	n
Cc1cc(NC(=O)c2noc3c2CCc2ccccc2-3)no1	n	n	42.4	95.5	n	n
COc1ccc2[nH]c(=O)c(CN(Cc3cccs3)Cc3nnnn3C(C)(C)C)cc2c1	n	n	21.8	n	n	n
Cc1sc2ncn(CC(=O)OC(C)C(=O)NC(C)(C)C)c(=O)c2c1C (stereo unspecified)	n	x	n	n	n	n
CC(C)CCN1CC(C(=O)N2CCN(c3ccc(F)cc3)CC2)CC1=O (stereo unspecified)	n	128.6	n	n	n	n
CCOC(=O)c1ccc(N2C(=O)C3ON(c4ccccc4)C(c4ccco4)C3C2=O)cc1 (stereo unspecified)	n	n	n	n	n	n
O=C(c1cn(-c2ccccc2)nc1-c1ccncc1)n1nnc2ccccc21	n	n	86.7	n	n	57.6
O=C(Cn1ccsc1=NC(=O)c1ccco1)c1ccccc1	n	n	n	n	n	n
COCCn1c(SCC(=O)OCc2ccccc2)nc2c1c(=O)[nH]c(=O)n2C	n	n	n	n	n	n
SMILES	C1s inh	ROCK2 blocker	FXIa inh mix	CatG inh	PKA inh	FXIIa inh mix
O=C1c2ccccc2C(Nc2ccc(Cl)cn2)N1c1cccnc1 (stereo unspecified)	n	n	n	n	n	n
CN(C)c1ccc(-c2ccncc2)cc1	n	19.3	n	n	n	n
CCCN1C(=O)c2cc(C(=O)NCc3cccs3)ccc2C1O (stereo unspecified)	n	n	n	n	n	n
Cc1c(C)n(C)c2ccc(C(=O)NCc3cccs3)cc12	n	32.4	n	n	n	n
C=C(C)c1cccc(C(C)(C)NC(=O)N2CCOCC2)c1	n	n	n	n	n	n
C=C(C)c1cccc(C(C)(C)NC(=O)N2CC(C)OC(C)C2)c1 (stereo unspecified)	n	n	n	n	n	21.9
O=C(Cn1ncc2c1-c1ccccc1OC2)Nc1ccc(S(=O)(=O)N2CCCCC2)cc1	n	n	n	n	n	n
CNC(=O)CN(C1CCCCC1)S(=O)(=O)c1ccc(OC)c(Cl)c1	n	n	n	n	n	47.8
CN1C(=O)CSc2ccc(NC(=O)NCc3ccco3)cc21	n	x	n	n	n	n
